Assay outcomes as filed in PubChem.
POLI inh: qHTS for Inhibitors of Polymerase Iota; DNA polymerase iota (Homo sapiens), Q9UNA4; Pol iota fluorescent replication assay, 10 min; Potency, µM (series often up to 115 µM), for the others: at the top dose activity, negative = inhibition, actives largely listed as inhibitors; actives 1% (n = 390,000); AID 588590, 2011
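Pol iota at 10 nM preincubated 15 min with compounds at room temperature; reaction started with fluorescent substrate, 50 nM final. Fluorescence read kinetically at 0 and 10 min; buffer-only wells as negative control.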
L3MBTL1 inh: qHTS Assay for the Inhibitors of L3MBTL1 | AlphaScreen L3MBTL1–H3K9me1 peptide binding | Potency, µM (series often up to 57.1 µM), inactives show at the highest dose activity, negative = inhibition, usual class: inhibitors | actives 0.66% (n = 230,000) | AID 485360, 2010; also: % is scaled to controls: 0 for no effect and ±100 for the full control effect; nearly all actives have a fitted effect of over 60% in size
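L3MBTL1 (50 nM) pre-complexed 30 min with biotinylated H3(1-15)K9me1 peptide (75 nM), then compounds added for 30 min at room temperature; AlphaScreen streptavidin donor/nickel chelate acceptor beads (10 ug/mL final) read after 30 min dark incubation.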
Pol beta inh: qHTS Assay for Inhibitors of DNA Polymerase Beta | AID 485314, 2010 | P06746 | Pol beta primer extension/strand displacement, fluorescence kinetic | actives 1.3% (n = 340,000) | Potency, µM (series often up to 114 µM), for the others: at the top dose activity change, negative = inhibition, actives largely listed as inhibitors; also: % is scaled to controls: 0 for no effect and ±100 for the full control effect
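Curves were derived by four-parameter Hill fits of normalized qHTS data. The kinetic fluorescent primer-extension read was taken at 0 and 10 min after 50 nM substrate, following a 15 min room-temperature preincubation of 10 nM enzyme with compounds.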
Pol kappa inh-1: qHTS for Inhibitors of Polymerase Kappa; DNA polymerase kappa (Homo sapiens), Q9UBT6; purified Pol kappa, fluorescent DNA synthesis assay, 10 min; Potency, µM (top dose mostly 107 µM), for inactives: top-dose activity, negative = inhibition, usual class: inhibitors; actives 0.53% (n = 400,000); also: % is scaled to controls: 0 for no effect and ±100 for the full control effect
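Inhibition of 10 nM Pol kappa is measured by a fluorescent read-out at 0 and 10 min following addition of 50 nM substrate (final), with a 15-min room-temperature compound preincubation.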
Pol eta inh-1: qHTS for Inhibitors of Polymerase Eta; recombinant Pol eta, fluorescent DNA replication assay; Potency, µM (highest dose often 114 µM), for inactives: top-dose activity change, negative = inhibition, usual class: inhibitors; actives 1.2% (n = 390,000); also: % is scaled to controls: 0 for no effect and ±100 for the full control effect
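Fluorescent replication assay: 50 nM final substrate added after a 15 min room-temperature compound preincubation with 10 nM enzyme. Signal taken at 0 min and again at 10 min.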
Pol kappa inh-2: qHTS for Inhibitors of Polymerase Kappa: Confirmatory Assay for Cherry-picked Compounds | purified Pol-kappa, fluorescent strand-displacement substrate | shares compounds with Pol eta inh-1 | actives 76% (n = 920) | Potency, µM, hits mostly inhibitors | AID 720501, 2013
Pol eta inh-2: qHTS for Inhibitors of Polymerase Eta: Confirmatory Assay for Cherry-picked Compounds. shares compounds with Pol eta inh-1. Pol eta primer extension, TAMRA/BHQ fluorescence, 10 min. Potency, µM, usual class: inhibitors. actives 64% (n = 2,600). AID 720502, 2013
The depositor's hits bear a star; [ ] = another dose, or the depositor's remark. Most compounds without a hit are left out; they make up all but 2.4% or so of the library. Calls follow the shape of the dose curve; as a rule, active = well fitted curve in the direction sought with a large enough effect; inconclusive = small, poorly fitted or top-dose-only effect, or another doubt; inactive = no such curve, though single readings can be large; an effect the other way counts as inactive or inconclusive. Potency is read from the fitted curve at half-maximal effect.

O=C1/C(=C/c2ccc(N(CCCl)CCCl)cc2)Cc2ccccc21 was read as POLI inh 1.2% and Pol kappa inh-1 -10.1%.
For O=c1[nH]c(=O)n(Cc2ccco2)c(O)c1C=NC1CC1 the results were POLI inh -2.4%, L3MBTL1 inh -2.8%, Pol beta inh 41.8%, Pol kappa inh-1 -6.8% and Pol eta inh-1 7.6%.
CCN(CC)c1ccc(/C=C2/C(=O)NC(=O)N(Cc3ccco3)C2=O)cc1 was read as POLI inh 22.4µM*, L3MBTL1 inh inconclusive, Pol beta inh -26.6%, Pol kappa inh-1 50.1µM*, Pol eta inh-1 10µM* and Pol eta inh-2 inconclusive.
`c1ccc2sc(C3(N4CCCC4)CCCCC3)cc2c1` gave Pol kappa inh-1 7.4%[19.4 µM].
O=C(NN=Cc1ccc(N(CCCl)CCCl)cc1)c1cc(=O)[nH]c(=O)[nH]1 was read as POLI inh inconclusive, Pol kappa inh-1 5.6% and Pol eta inh-1 -16.4%.
For COc1ccc(N2C(=O)NC(=O)/C(=C/c3ccc([N+](=O)[O-])s3)C2=O)cc1 the results were POLI inh 54.2%, Pol beta inh inconclusive, Pol kappa inh-1 17.8µM*, Pol eta inh-1 8.91µM* and Pol eta inh-2 30.1*.
`O=C1NC(=O)N(CCC2=CCCCC2)C(=O)/C1=C\c1cccs1` gave POLI inh 39.8µM*, L3MBTL1 inh inconclusive, Pol beta inh inconclusive, Pol kappa inh-1 -28.5%, Pol eta inh-1 20µM* and Pol eta inh-2 inconclusive.
O=c1[nH]c(=O)n(-c2ccccc2)c(O)c1/C=C/C=Nc1ccccc1 was read as POLI inh inconclusive, L3MBTL1 inh 9.2%, Pol beta inh inconclusive, Pol kappa inh-1 -8.5% and Pol eta inh-1 inconclusive.
For CN1C(=O)/C(=C/c2cccn2-c2ccc3ccccc3c2)C(=O)NC1=S the results were POLI inh 8.91µM*, L3MBTL1 inh inconclusive, Pol beta inh 22.4µM*, Pol kappa inh-1 31.6µM*, Pol eta inh-1 3.98µM* and Pol eta inh-2 inconclusive.
Screening O=c1[nH]c(=O)n(Cc2ccco2)c(O)c1/C=N/N1CCCCC1 returned POLI inh inconclusive, L3MBTL1 inh inconclusive, Pol beta inh inconclusive, Pol kappa inh-1 89.1µM*, Pol eta inh-1 20µM*, Pol kappa inh-2 23.8* and Pol eta inh-2 37.9*.
`CCc1ccc(N2C(=O)NC(=O)/C(=C/c3cccn3CCOc3ccc(C(C)CC)cc3)C2=O)cc1` (configuration not stated) gave POLI inh inconclusive, L3MBTL1 inh -14.5%, Pol beta inh 17.4%, Pol kappa inh-1 -22.5% and Pol eta inh-1 -7.8%.
For CN1C(=O)C(=Cc2ccc(SC3CCCCC3)o2)C(=O)N(C)C1=O the results were POLI inh inconclusive, Pol beta inh 22.4µM*, Pol kappa inh-1 -26.7%, Pol eta inh-1 22.4µM* and Pol kappa inh-2 inconclusive.
CCOC(=O)CC(SP1(=S)OCC2(CCCCC2)CO1)C(=O)OCC (configuration not stated) was read as POLI inh inconclusive, Pol kappa inh-1 -35.9%, Pol eta inh-1 inconclusive and Pol eta inh-2 67.5*.
For CN1C2CCCC1CC(=O)C2 the results were Pol kappa inh-1 16.2%[60.1 µM].
Screening Nc1nonc1C(=O)N/N=C/c1ccc([N+](=O)[O-])o1 returned POLI inh 31.6µM*, L3MBTL1 inh 35.5µM*, Pol beta inh inconclusive, Pol kappa inh-1 inconclusive, Pol eta inh-1 20µM* and Pol eta inh-2 inconclusive.
